# Compound activity from PubChem.
# Keap1-Nrf2 PPI = Keap1-Nrf2 (human) interaction inhibition; Q14145; Keap1 Kelch-Nrf2 peptide fluorescence polarization, 1536-well; inhibition, % at 9.4 µM; hit rate 0.15% among 340,000; in the data active means inhibition above about 12%; inconclusive means no clear call, values can overlap the other calls; inactive means below about 7.3%;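 further: human Keap1 Kelch domain with fluorescein labeled Nrf2 9mer peptide probe; higher means more block of Keap1 binding to Nrf2 peptide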
# LANA-H2A inh = blocks KSHV LANA binding to histone H2A/H2B; AID 2629; cell-free LANA-H2A/H2B peptide, fluorescence polarization; hit rate 0.6% among 320,000; inhibition, % (concentration not given with the values); Q9QR71; in the data active means inhibition mostly above about 10%, no sharp cut-off; inactive means mostly below about 6.7%
# Target sequence (Q9QR71 whole entry, looked up): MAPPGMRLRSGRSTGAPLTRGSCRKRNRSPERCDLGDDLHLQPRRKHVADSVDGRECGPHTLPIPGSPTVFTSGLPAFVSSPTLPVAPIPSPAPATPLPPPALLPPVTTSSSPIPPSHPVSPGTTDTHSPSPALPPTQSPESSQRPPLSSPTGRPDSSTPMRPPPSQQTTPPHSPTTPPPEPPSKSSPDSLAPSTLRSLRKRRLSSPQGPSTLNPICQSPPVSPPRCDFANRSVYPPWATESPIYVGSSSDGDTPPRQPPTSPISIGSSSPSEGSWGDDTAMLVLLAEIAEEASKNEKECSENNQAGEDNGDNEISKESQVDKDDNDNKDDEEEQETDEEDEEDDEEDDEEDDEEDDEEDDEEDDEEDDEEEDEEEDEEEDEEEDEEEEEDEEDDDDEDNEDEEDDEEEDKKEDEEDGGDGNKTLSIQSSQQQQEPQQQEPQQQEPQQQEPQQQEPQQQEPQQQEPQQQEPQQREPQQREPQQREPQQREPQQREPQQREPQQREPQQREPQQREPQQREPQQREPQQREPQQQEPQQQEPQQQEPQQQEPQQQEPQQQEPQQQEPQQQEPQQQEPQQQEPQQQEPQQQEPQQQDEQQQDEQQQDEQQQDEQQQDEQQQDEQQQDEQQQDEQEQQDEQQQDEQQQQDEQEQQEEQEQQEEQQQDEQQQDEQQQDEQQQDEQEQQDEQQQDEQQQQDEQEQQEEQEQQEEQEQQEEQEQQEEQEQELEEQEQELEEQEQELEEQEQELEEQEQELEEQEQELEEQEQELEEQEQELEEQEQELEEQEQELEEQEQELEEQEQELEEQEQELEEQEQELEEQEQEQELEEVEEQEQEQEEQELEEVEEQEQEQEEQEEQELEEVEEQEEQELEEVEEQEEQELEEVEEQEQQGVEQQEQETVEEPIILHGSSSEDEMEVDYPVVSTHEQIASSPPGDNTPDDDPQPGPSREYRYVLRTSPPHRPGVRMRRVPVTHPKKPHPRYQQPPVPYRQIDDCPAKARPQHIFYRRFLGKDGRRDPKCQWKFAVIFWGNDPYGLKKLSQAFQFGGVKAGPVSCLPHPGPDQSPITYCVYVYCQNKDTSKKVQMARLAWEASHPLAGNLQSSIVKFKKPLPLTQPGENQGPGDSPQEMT
# RTF Ca sens inh = cardiac RTF calcium desensitization; hit rate 0.12% among 340,000; AID 493244; inhibition, % at 7.15 µM; IANBD-labeled cardiac RTF, Ca2+ fluorescence; P19429+P45379;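 active means inhibition above the mean inhibition of all tested compounds plus 3 SD, cut at about 17% in these data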;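 further: assay run at fixed EC70 calcium of 1.6 mM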
# cardiac RTF act = increases calcium sensitivity of human cardiac regulated thin filaments; IANBD-labeled TnC RTF fluorescence at EC20 calcium; 0% EC20 calcium, 100% full calcium; activation, % at 7.2 µM; P19429+P45379; hit rate 0.24% among 340,000;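 active means activation above the mean over all tested compounds plus 3 SD, cut at about 30% in these data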;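 further: rise in fluorescence read as greater calcium sensitivity of cardiac thin filaments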
# LANA DNA inh = inhibitors of KSHV LANA C-terminal domain DNA binding. MBP-C-LANA/FAM-LBS DNA binding, fluorescence polarization. inhibition, % at 9 µM. hit rate 0.078% among 340,000;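 active means highest replicate inhibition at or above 60% at 9 µM, even if other replicates fall short; inactive means all replicates below 60% inhibition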
# A number is an active result; 0 = inactive; ? = inconclusive; - = not tested or not shown; + = active, no number. Sampled rows, rich in hits. Any-hit rate of the full collection: about 0.99%.
SMILES,Keap1-Nrf2 PPI,LANA-H2A inh,RTF Ca sens inh,cardiac RTF act,LANA DNA inh
CC(=O)N1C(=O)C(=C2C=C(C)OC(C)=C2)c2ccccc21,0,0,0,66.1,0
COc1ccc(C(CNC(=O)Cn2c(=O)oc3ccccc32)N(C)C)cc1 (stereo unspecified),0,0,0,0,0
CNc1nc(-c2ccc(S(=O)(=O)N3CCCCC3)cc2)cs1,0,15.4,0,0,0
CN(CC1COCCO1)C(=O)c1cc(COc2c(F)cccc2F)on1 (stereo unspecified),0,115.5,0,0,0
NC(=O)C1CCN(C(=S)c2ccc(-c3ccc(Br)cc3)o2)CC1,0,14,-,-,0
CC1CCC(NC(=O)C2CCC(CNS(=O)(=O)c3cccc4nsnc34)CC2)CC1 (stereo unspecified),0,0,0,0,0
COc1cc(/C=C(\C#N)c2nc3ccccc3o2)ccc1O,0,0,0,50.4,0
O=C(CCN1C(=O)/C(=C/c2ccccc2)SC1=S)NNC(=O)c1cccnc1,0,0,0,34.8,0
CC(C)=CCc1c(-c2ccc(O)cc2O)oc2c3c(cc(O)c2c1=O)OC(C)(C)C=C3,-,23,-,-,-
COc1cc(OC)cc(-c2cc3ccccc3c(=O)o2)c1,0,70.4,0,0,0
Cn1cc(/C=C/c2cc[n+](C)cc2)c2cc(F)ccc21,0,0,0,317.4,0
Clc1ccccc1N=Nc1ccccn1,14,-,0,0,0
Cc1cccnc1NC(=O)CCC(=O)c1cccs1,0,24.7,0,0,0
Cc1cc(C(=O)O)ccc1-c1ccc(/C=C2\SC(=O)N(CC(=O)Nc3ccc4c(c3)OCO4)C2=O)o1,13.5,0,0,46.0,0
Cc1nn(C)cc1/C=N\NC(=O)c1ccc2c(c1)c(C)c(C)n2Cc1ccccc1,0,0,0,0,0
CC1CCCCC1NC(=O)C1CCN(S(=O)(=O)N2CCOCC2)CC1 (stereo unspecified),0,26,0,0,0
c1ccc(Nc2ccccn2)nc1,0,8.3,0,0,0
O=C1NC(=S)S/C1=C/c1ccc(N2CCOCC2)o1,0,0,0,34,0
Cc1ccc(N(C(C)C(=O)Nc2c(C)n(C)n(-c3ccccc3)c2=O)S(C)(=O)=O)cc1C (stereo unspecified),0,0,0,0,0
NC(=S)N=Nc1c(O)cc(O)c2[nH]c(=O)ccc12,15,-,0,0,0
O=[N+]([O-])c1ccc(C(=S)N2CCCC2)cc1,0,+,0,0,0
COc1ccc(NC(=O)CSc2cn[nH]n2)c(OC)c1,0,34,0,0,0
Cc1cccn2c(CN(C)C3CCOC3)c(C(=O)N3CCCCC3)nc12 (stereo unspecified),0,0,0,0,0
CC(=O)n1c2ccccc2c2ccccc21,0,0,0,0,0
C#C[C@]1(O)CC[C@H]2[C@@H]3CCc4cc(O)ccc4[C@H]3CC[C@@]21C,0,0,0,0,0
SMILES,Keap1-Nrf2 PPI,LANA-H2A inh,RTF Ca sens inh,cardiac RTF act,LANA DNA inh
N#CC1=C(N)SC(N)=C(C#N)C1c1c(Cl)cccc1Cl,0,0,0,0,0
Cc1ccc(/C=C2\Sc3ccccc3C2=O)s1,0,0,0,0,0
CN(C)c1ccc(/C=C(\C#N)C(=O)Nc2nc3c(s2)CCN(Cc2ccccc2)C3)cc1,0,0,0,83,0
O=C(O)CCc1ccc(-c2ccc(Cl)cc2)n1NC(=O)c1ccc(O)cc1,0,0,0,0,0
O=C(CNC(=O)c1cccc(F)c1)N/N=C/c1ccc([N+](=O)[O-])s1,0,14,0,0,0
COc1ccc(-c2nn(-c3ccccc3)cc2/C=N/NS(=O)(=O)c2ccccc2)cc1,0,10,0,0,0
Cc1cc(O)c(CN(C)C)c2c1C(=O)/C(=C/c1ccco1)O2,0,0,0,35.9,0
Cn1c(N)c(C(=O)COC(=O)/C=C/c2ccc(Cl)cc2Cl)c(=O)n(C)c1=O,-,0,-,-,-
CCOC(=O)CC(=O)CSc1nc(-c2ccc3c(c2)OCO3)cc(C(F)(F)F)c1C#N,0,0,0,40,0
CCCCC[C@@H]1C=C(C(=O)O)[C@H](c2ccc(Cl)c(Cl)c2)N1S(=O)(=O)c1ccc(C)cc1,0,120,0,0,0
COc1ccc(N/C=C2\CCOC2=O)cc1,0,0,0,0,0
COc1ccc(OC)c(-n2c(Cn3c(-c4ccccn4)nc4ccccc43)n[nH]c2=S)c1,0,14.3,0,0,0
CCOc1ccc(CNC(=O)CCC(=O)N2Cc3ccccc3Oc3ncccc32)cc1,0,0,0,0,0
COc1ccc(Nc2nnc(SCC(=O)NC3CCS(=O)(=O)C3)s2)cc1 (stereo unspecified),0,-,0,0,0
CN(CC1COc2ccccc2O1)C(=O)c1cc(COc2c(F)cccc2F)on1 (stereo unspecified),0,0,0,0,0
CSC(=NC#N)N1CCN(c2ccccn2)CC1,0,30.0,0,0,0
O=C(NNC(=S)Nc1ccccc1)c1cc(Br)ccc1Cl,0,0,0,0,0
CN(Cc1c(C(=O)N2CCCCCCC2)nc2ccc(Cl)cn12)C1CCOC1 (stereo unspecified),0,19.4,0,0,0
CCCCOC(=O)COc1ccc(Cl)cc1Cl,0,13.9,0,0,0
O=C(CN1CCN(c2ccccc2F)CC1)NCc1ccccc1,0,32.9,0,0,0
CC(NC(=O)COC(=O)C1CCN(c2ccc(C(F)(F)F)cn2)CC1)c1ccc(Br)cc1 (stereo unspecified),0,0,0,0,0
N#C/C(=C\c1ccc(C#N)cc1)C(=O)c1ccccc1,0,0,0,0,0
CCN(CC(=O)Nc1c(F)cccc1F)C(=O)CCc1nc2ccccc2c(=O)[nH]1,0,0,0,0,0
Cc1ccc(NC(=O)c2nc(C)n(-c3ccc([N+](=O)[O-])cc3)n2)cc1,0,0,0,0,0
COc1ccc(C(=O)N/N=C/c2sc3ccccc3c2O)cc1,0,+,0,32.2,0
SMILES,Keap1-Nrf2 PPI,LANA-H2A inh,RTF Ca sens inh,cardiac RTF act,LANA DNA inh
O=C(Nc1ccc2[nH]ncc2c1)c1ccccc1Cl,0,0,0,0,0
CC(=O)Nc1ccc(N=Cc2nc(-c3ccc(C)cc3)oc2O)cc1,0,0,0,38.3,0
Cc1nn(Cc2ccc(Cl)cc2)c(C)c1NC(=O)c1cc(-c2ccco2)on1,0,0,0,0,0
Cc1ccc(N(CC(=O)NC(C)c2ccccc2)S(=O)(=O)c2cccs2)cc1 (stereo unspecified),0,0,0,0,0
CCN(CC)c1ccc(/C=C(\C#N)C(N)=O)cc1,0,-,0,0,0
Cc1nn(-c2ccc(Cl)cc2)c2[nH]c(=O)c(CNCc3ccc4c(c3)OCO4)cc12,0,24,0,0,0
